# Laboratory results taken from ChEMBL document CHEMBL4513139, “CO-ADD screening of University of Strathclyde (UK) compounds”.
# Potency and affinity values are given separately.
# System: Klebsiella pneumoniae
# Conditions: Concentration 32 ug.mL-1; ASSAY_TEST Inhibition of Bacterial Growth; detection method Absorption (OD600); MEDIA CAMHB; plate type 384well; NBS; CORNING #3640; time 18 hr
row,Structure (SMILES),Inhibition [%]
1,COC(=O)CCC(=O)Nc1cc(C(=O)Nc2cc(C(=O)NCCCN(C)C)n(C)c2)n(C)c1.O=C(O)C(F)(F)F,-5.32
2,Cc1ncc(Cn2cc(CCC(=O)O)nn2)c(N)n1.O=C(O)C(F)(F)F,-1.46
3,COc1ccc(CC(=O)Nc2cc(C(=O)Nc3cc(C(=O)Nc4cn(CCCN(C)C)cn4)n(C)c3)n(C)c2)cc1.O=C(O)C(F)(F)F,2.03
4,CC(C)c1sc(NC(=O)c2cc(NC(=O)c3cc(NC(=O)c4cnc(Cl)c(Cl)c4)cn3C)cn2C)nc1C(=O)NCCCN(C)C.O=C(O)C(F)(F)F,-2.83
5,Cc1ncc(CNc2ccc(Cl)cc2)c(N)n1,5.04
6,COc1cccc(C(=N)Nc2cc(C(=O)Nc3cc(C(=O)Nc4cc(C(=O)NCCCN5CCOCC5)n(C)c4)n(C)c3)n(C)c2)c1.O=C(O)C(F)(F)F.O=C(O)C(F)(F)F,14.25
7,CCOC(=O)c1cc(NC(=O)c2cc(NC(=O)c3nc(N)sc3C(C)C)cn2C)cn1C,11.43
8,Cc1ncc(Cn2cc(CCO)nn2)c(N)n1,-3.23
9,CCOC(=O)CCC(NC(=O)c1ccc(NCc2cn(Cc3cnc(C)nc3N)nn2)cc1)C(=O)OCC (stereo not given),-10.59
10,Cn1cc(NC(=O)c2cc(NC(=O)c3cc(NC(=O)c4ccc(Cl)cc4Cl)cn3C)cn2C)cc1C(=O)NCCN1CCOCC1.O=C(O)C(F)(F)F,11.99
11,CC(C)c1sc(N)nc1C(=O)Nc1cc(C(=O)NCCN2CCOCC2)n(C)c1.O=C(O)C(F)(F)F,8.18
12,CC(C)CCc1sc(NC(=O)c2cc(NC(=O)c3ccc(/C=C/c4cc5ccccc5nc4Cl)cc3)cn2C)nc1C(=O)NCCN1CCOCC1.O=C(O)C(F)(F)F,-4.36
13,CC(=O)N(C(C)=O)c1cc(C(=O)Nc2cc(C(=O)NCCC(=N)N)n(C)c2)n(C)c1.O=C(O)C(F)(F)F,5.82
14,CC(C)CCc1sc(NC(=O)c2cc(NC(=O)c3cc(NC(=O)CCC(=O)O)cn3C)cn2C)nc1C(=O)NCCCN(C)C.O=C(O)C(F)(F)F,2.15
15,CC(C)n1cc(NC(=O)c2cc(NC(=O)c3cc(NC=O)cn3C(C)C)cn2C)cc1C(=O)NCCCN(C)C.O=C(O)C(F)(F)F,2.64
16,Cc1ncc(CNc2ccccc2F)c(N)n1,12.81
17,Cc1ncc(Cn2cc(CO)nn2)c(N)n1,-6.43
18,Cc1ncc(CNc2ccc(C(F)(F)F)cc2)c(N)n1,1.98
19,CC(C)CCc1sc(N)nc1C(=O)Nc1cc(C(=O)Nc2cc(C(=O)NCCN3CCOCC3)n(C)c2)n(C)c1.O=C(O)C(F)(F)F,5.14
20,COc1cccc(C(=O)Nc2cc(C(=O)Nc3cc(C(=O)Nc4cn(CCCN(C)C)cn4)n(C)c3)n(C)c2)c1.O=C(O)C(F)(F)F,3.02
21,CC(=O)Nc1cc(C(=O)Nc2cc(C(=O)Nc3cc(C(=O)NCCCN(C)C)n(CCC(C)C)c3)n(C)c2)n(C)c1.O=C(O)C(F)(F)F,-0.56
22,COC(=O)c1ccc(C(=O)Nc2cc(C(=O)Nc3cc(C(=O)NCCCN(C)C)n(C)c3)n(C)c2)cc1.O=C(O)C(F)(F)F,6.59
23,Cn1cc(NC(=O)c2cc(NC(=O)c3sc(N)nc3C(F)(F)F)cn2C)cc1C(=O)NCCN1CCOCC1.O=C(O)C(F)(F)F,-3.11
24,CCOC(=O)c1cc(NC(=O)c2cc(NC(=O)c3sc(N)nc3C(F)(F)F)cn2C)cn1C,7.86
25,COCCOC1CCN(C(=O)c2cc(NC(=O)c3cc(NC(=O)c4ccc(/C=C/c5cnc6ccccc6c5)cc4)cn3C)cn2C)CC1,10.84
26,COC(=O)c1ccc(C(=O)Nc2cc(C(=O)Nc3cc(C(=O)NCCC(=N)N)n(C)c3)n(C)c2)cc1.O=C(O)C(F)(F)F,7.16
27,Cc1ncc(CNc2ccc(F)cc2)c(N)n1,12.64
28,CC(C)c1sc(N)nc1C(=O)Nc1cc(C(=O)Nc2cc(C(=O)NCCN3CCOCC3)n(C)c2)n(C)c1.O=C(O)C(F)(F)F,-2.63
29,CN(C)CCCNC(=O)c1cc(NC(=O)c2cc(NC(=O)c3ccc(C(=O)O)cc3)cn2C)cn1C.O=C(O)C(F)(F)F,8.35
30,CC(C)CCc1sc(NC(=O)c2cc(NC(=O)c3ccc(/C=C/c4cc5ccccc5nc4On4nnc5ccccc54)cc3)cn2C)nc1C(=O)NCCN1CCOCC1.O=C(O)C(F)(F)F,-11.86

# System: Candida albicans
# Conditions: 32 ug/mL
row,Structure (SMILES),Inhibition [%]
1,COC(=O)CCC(=O)Nc1cc(C(=O)Nc2cc(C(=O)NCCCN(C)C)n(C)c2)n(C)c1.O=C(O)C(F)(F)F,0.6
2,Cc1ncc(Cn2cc(CCC(=O)O)nn2)c(N)n1.O=C(O)C(F)(F)F,2.33
3,COc1ccc(CC(=O)Nc2cc(C(=O)Nc3cc(C(=O)Nc4cn(CCCN(C)C)cn4)n(C)c3)n(C)c2)cc1.O=C(O)C(F)(F)F,1.27
4,CC(C)c1sc(NC(=O)c2cc(NC(=O)c3cc(NC(=O)c4cnc(Cl)c(Cl)c4)cn3C)cn2C)nc1C(=O)NCCCN(C)C.O=C(O)C(F)(F)F,7.37
5,Cc1ncc(CNc2ccc(Cl)cc2)c(N)n1,-0.54
6,COc1cccc(C(=N)Nc2cc(C(=O)Nc3cc(C(=O)Nc4cc(C(=O)NCCCN5CCOCC5)n(C)c4)n(C)c3)n(C)c2)c1.O=C(O)C(F)(F)F.O=C(O)C(F)(F)F,1.73
7,CCOC(=O)c1cc(NC(=O)c2cc(NC(=O)c3nc(N)sc3C(C)C)cn2C)cn1C,4.33
8,Cc1ncc(Cn2cc(CCO)nn2)c(N)n1,0.2
9,CCOC(=O)CCC(NC(=O)c1ccc(NCc2cn(Cc3cnc(C)nc3N)nn2)cc1)C(=O)OCC (stereo not given),5.67
10,Cn1cc(NC(=O)c2cc(NC(=O)c3cc(NC(=O)c4ccc(Cl)cc4Cl)cn3C)cn2C)cc1C(=O)NCCN1CCOCC1.O=C(O)C(F)(F)F,9.71
11,CC(C)c1sc(N)nc1C(=O)Nc1cc(C(=O)NCCN2CCOCC2)n(C)c1.O=C(O)C(F)(F)F,3.26
12,CC(C)CCc1sc(NC(=O)c2cc(NC(=O)c3ccc(/C=C/c4cc5ccccc5nc4Cl)cc3)cn2C)nc1C(=O)NCCN1CCOCC1.O=C(O)C(F)(F)F,2.62
13,CC(=O)N(C(C)=O)c1cc(C(=O)Nc2cc(C(=O)NCCC(=N)N)n(C)c2)n(C)c1.O=C(O)C(F)(F)F,3.85
14,CC(C)CCc1sc(NC(=O)c2cc(NC(=O)c3cc(NC(=O)CCC(=O)O)cn3C)cn2C)nc1C(=O)NCCCN(C)C.O=C(O)C(F)(F)F,2.8
15,CC(C)n1cc(NC(=O)c2cc(NC(=O)c3cc(NC=O)cn3C(C)C)cn2C)cc1C(=O)NCCCN(C)C.O=C(O)C(F)(F)F,-1.38
16,Cc1ncc(CNc2ccccc2F)c(N)n1,1.65
17,Cc1ncc(Cn2cc(CO)nn2)c(N)n1,1.92
18,Cc1ncc(CNc2ccc(C(F)(F)F)cc2)c(N)n1,0.52
19,CC(C)CCc1sc(N)nc1C(=O)Nc1cc(C(=O)Nc2cc(C(=O)NCCN3CCOCC3)n(C)c2)n(C)c1.O=C(O)C(F)(F)F,4.42
20,COc1cccc(C(=O)Nc2cc(C(=O)Nc3cc(C(=O)Nc4cn(CCCN(C)C)cn4)n(C)c3)n(C)c2)c1.O=C(O)C(F)(F)F,3.2
21,CC(=O)Nc1cc(C(=O)Nc2cc(C(=O)Nc3cc(C(=O)NCCCN(C)C)n(CCC(C)C)c3)n(C)c2)n(C)c1.O=C(O)C(F)(F)F,0.94
22,COC(=O)c1ccc(C(=O)Nc2cc(C(=O)Nc3cc(C(=O)NCCCN(C)C)n(C)c3)n(C)c2)cc1.O=C(O)C(F)(F)F,1.31
23,Cn1cc(NC(=O)c2cc(NC(=O)c3sc(N)nc3C(F)(F)F)cn2C)cc1C(=O)NCCN1CCOCC1.O=C(O)C(F)(F)F,1.1
24,CCOC(=O)c1cc(NC(=O)c2cc(NC(=O)c3sc(N)nc3C(F)(F)F)cn2C)cn1C,4.58
25,COCCOC1CCN(C(=O)c2cc(NC(=O)c3cc(NC(=O)c4ccc(/C=C/c5cnc6ccccc6c5)cc4)cn3C)cn2C)CC1,3.83
26,COC(=O)c1ccc(C(=O)Nc2cc(C(=O)Nc3cc(C(=O)NCCC(=N)N)n(C)c3)n(C)c2)cc1.O=C(O)C(F)(F)F,5.42
27,Cc1ncc(CNc2ccc(F)cc2)c(N)n1,4.55
28,CC(C)c1sc(N)nc1C(=O)Nc1cc(C(=O)Nc2cc(C(=O)NCCN3CCOCC3)n(C)c2)n(C)c1.O=C(O)C(F)(F)F,3.25
29,CN(C)CCCNC(=O)c1cc(NC(=O)c2cc(NC(=O)c3ccc(C(=O)O)cc3)cn2C)cn1C.O=C(O)C(F)(F)F,15.6
30,CC(C)CCc1sc(NC(=O)c2cc(NC(=O)c3ccc(/C=C/c4cc5ccccc5nc4On4nnc5ccccc54)cc3)cn2C)nc1C(=O)NCCN1CCOCC1.O=C(O)C(F)(F)F,12.3
